# Laboratory results published in publication PMC5700166.
# Target: T1, GST-Aq-NF-kB (Amphimedon queenslandica, UniProt A9Y5G7 2-389)
# T1 sequence: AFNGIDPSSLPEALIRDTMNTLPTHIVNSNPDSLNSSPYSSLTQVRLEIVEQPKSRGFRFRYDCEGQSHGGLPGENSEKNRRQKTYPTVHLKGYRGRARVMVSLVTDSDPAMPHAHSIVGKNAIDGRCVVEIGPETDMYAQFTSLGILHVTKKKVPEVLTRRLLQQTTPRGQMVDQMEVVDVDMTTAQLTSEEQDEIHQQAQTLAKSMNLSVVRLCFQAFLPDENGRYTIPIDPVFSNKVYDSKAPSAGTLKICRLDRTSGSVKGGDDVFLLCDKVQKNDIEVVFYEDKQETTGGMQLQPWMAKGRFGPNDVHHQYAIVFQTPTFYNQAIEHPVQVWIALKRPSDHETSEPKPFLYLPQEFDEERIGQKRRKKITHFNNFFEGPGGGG
# Assay: protein-binding microarray (PBM); PBM: ~300 nM protein, 6 mM HEPES pH 7.8, 80 mM KCl, 0.5 mM EDTA, 0.5 mM EGTA, 6% glycerol, 35 ng/ul poly-dIdC, 1% milk, 1 h, room temperature; Ap Aiptasia and Nv Nematostella (sea anemones) / Co Capsaspora / Aq Amphimedon (sponge) / Dm Drosophila / Hu human; RHD is the Rel homology domain; high values mean tight binding
# Conditions: dsDNA, one strand shown
row,Sequence,binding signal [z-score]
1,CCGATTAACATCAGGAAATACCATGATGTTAATCGGGTCTTGATTCGCTTGACGCTGCTG,3.27
2,CCGATTAACATCAAAAATTCCGGTGATGTTAATCGGGTCTTGATTCGCTTGACGCTGCTG,2.94
3,CCGATTAACATCAGGAAAGTACATGATGTTAATCGGGTCTTGATTCGCTTGACGCTGCTG,1.61
4,CCGATTAACATCAGGTAAGTCCATGATGTTAATCGGGTCTTGATTCGCTTGACGCTGCTG,2.33
5,CCGATTAACATCACGGAATTTTATGATGTTAATCGGGTCTTGATTCGCTTGACGCTGCTG,2.25
6,CCGATTAACATCAATGGAATTCCTGATGTTAATCGGGTCTTGATTCGCTTGACGCTGCTG,1.5
7,CCGATTAACATCAAGTAAATTCCTGATGTTAATCGGGTCTTGATTCGCTTGACGCTGCTG,1.35
8,CCGATTAACATCACAGAATTTCCTGATGTTAATCGGGTCTTGATTCGCTTGACGCTGCTG,1.36

# Target: GST-Hu-p50 (Homo sapiens, UniProt P19838 7-356)
# Assay: as above
# Conditions: dsDNA, one strand shown
# Chain of GST-Hu-p50 (P19838 7-356): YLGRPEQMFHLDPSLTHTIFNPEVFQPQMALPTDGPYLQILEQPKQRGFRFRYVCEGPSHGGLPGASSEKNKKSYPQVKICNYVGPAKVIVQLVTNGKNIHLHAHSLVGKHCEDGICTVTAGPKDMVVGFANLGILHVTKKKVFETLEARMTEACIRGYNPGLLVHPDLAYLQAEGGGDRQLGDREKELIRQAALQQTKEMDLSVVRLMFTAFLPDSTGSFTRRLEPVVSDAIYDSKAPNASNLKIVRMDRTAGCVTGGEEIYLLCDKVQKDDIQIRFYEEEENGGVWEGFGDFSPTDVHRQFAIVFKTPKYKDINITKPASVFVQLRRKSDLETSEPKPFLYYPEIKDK
row,Sequence,binding signal [z-score]
1,CCGATTAACATCACCGAAATTCCTGATGTTAATCGGGTCTTGATTCGCTTGACGCTGCTG,2.52
2,CCGATTAACATCAGAATTTTTCCTGATGTTAATCGGGTCTTGATTCGCTTGACGCTGCTG,1.1
3,CCGATTAACATCACCTAACTTGATGATGTTAATCGGGTCTTGATTCGCTTGACGCTGCTG,1.66
4,CCGATTAACATCACCTGGTCGGGTGATGTTAATCGGGTCTTGATTCGCTTGACGCTGCTG,2.04
5,CCGATTAACATCATGATATCCGGTGATGTTAATCGGGTCTTGATTCGCTTGACGCTGCTG,1.11
6,CCGATTAACATCATGGTGCTTAATGATGTTAATCGGGTCTTGATTCGCTTGACGCTGCTG,1.41
7,CCGATTAACATCACCCTCCAATTTGATGTTAATCGGGTCTTGATTCGCTTGACGCTGCTG,1.13
8,CCGATTAACATCAGCAATGTAGGTGATGTTAATCGGGTCTTGATTCGCTTGACGCTGCTG,1.13
9,CCGATTAACATCAGGGCCAAAAATGATGTTAATCGGGTCTTGATTCGCTTGACGCTGCTG,1.38
10,CCGATTAACATCATTTCTTACGGTGATGTTAATCGGGTCTTGATTCGCTTGACGCTGCTG,1.44
11,CCGATTAACATCACCCCGCATGCTGATGTTAATCGGGTCTTGATTCGCTTGACGCTGCTG,1.34
12,CCGATTAACATCATGTTTGCGGGTGATGTTAATCGGGTCTTGATTCGCTTGACGCTGCTG,1.53
13,CCGATTAACATCACGGAAAAAACTGATGTTAATCGGGTCTTGATTCGCTTGACGCTGCTG,1.36
14,CCGATTAACATCAGGAAGGGCGGTGATGTTAATCGGGTCTTGATTCGCTTGACGCTGCTG,1.07
15,CCGATTAACATCACCTGAACTATTGATGTTAATCGGGTCTTGATTCGCTTGACGCTGCTG,1.45
16,CCGATTAACATCACCAGGTTAGGTGATGTTAATCGGGTCTTGATTCGCTTGACGCTGCTG,3.09
17,CCGATTAACATCAGCAAATTTCCTGATGTTAATCGGGTCTTGATTCGCTTGACGCTGCTG,1.07
18,CCGATTAACATCACAGCGTGAGGTGATGTTAATCGGGTCTTGATTCGCTTGACGCTGCTG,1.16
19,CCGATTAACATCACCTTAGGTTTTGATGTTAATCGGGTCTTGATTCGCTTGACGCTGCTG,1.04
20,CCGATTAACATCAGGAAATTGCCTGATGTTAATCGGGTCTTGATTCGCTTGACGCTGCTG,1.3
21,CCGATTAACATCACCTTTTACATTGATGTTAATCGGGTCTTGATTCGCTTGACGCTGCTG,1.53
22,CCGATTAACATCATATTGGGAAATGATGTTAATCGGGTCTTGATTCGCTTGACGCTGCTG,1.12
23,CCGATTAACATCACCTTGAACGGTGATGTTAATCGGGTCTTGATTCGCTTGACGCTGCTG,2.74
24,CCGATTAACATCAATTCCCAACCTGATGTTAATCGGGTCTTGATTCGCTTGACGCTGCTG,1.06
25,CCGATTAACATCACTCTTCTCGGTGATGTTAATCGGGTCTTGATTCGCTTGACGCTGCTG,1.72
26,CCGATTAACATCACGTGTGTAGGTGATGTTAATCGGGTCTTGATTCGCTTGACGCTGCTG,1.87
27,CCGATTAACATCACGGGCAGTGGTGATGTTAATCGGGTCTTGATTCGCTTGACGCTGCTG,1.37
28,CCGATTAACATCACCGAGTTAGTTGATGTTAATCGGGTCTTGATTCGCTTGACGCTGCTG,1.5
29,CCGATTAACATCACCTTGTGATCTGATGTTAATCGGGTCTTGATTCGCTTGACGCTGCTG,1.21
